Experimental data published in PubChem BioAssay (NCI).
Compounds without any hit were thinned out: in the full panel of roughly 83,000, 20% have a hit.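 Cells were grown in 96-well plates and exposed to the test compound at a single concentration for 48 hours; results are reported as percent growth, with values below 10 considered active.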 Unmarked numbers belong to inactive results. Activity calls are given as the source filed them.

Each molecule was assayed on UACC-257 melanoma (assay: NCI-60 one-dose screen, 48 h (100 = growth as untreated, 0 = no growth, -100 = all killed)). Details: 10 µM unless noted.

| Compound | growth |
| --- | --- |
| O=C(CSc1nc2ccccc2c(=O)[nH]1)NCCN1CCCCC1 | 97.3% |
| N#Cc1c(-c2ccccc2Cl)cc(-c2c[nH]c3ccccc23)[nH]c1=O | 82.3% |
| CCCCSc1nc(Nc2ccc(C(C)=O)cc2)c(C#N)c(-c2ccc(OC)cc2)n1 | 104% |
| N/C(=N\c1nc2ccccc2s1)NC(=O)NCCCCCCO | 29.2% |
| O=C(NNc1ccccc1)n1c(=O)c2ccccc2c(=O)n1-c1ccccc1 | 77.6% |
| CC(=O)Oc1ccccc1C(=O)[Se]CC(=O)Nc1cccc(C(F)(F)F)c1 | -24.2% (active) |
| COc1ccc(Cc2nn(CC(=O)N/N=C/c3ccc(F)cc3)c(=O)c3c(C)noc23)cc1 | 54.3% |
| COc1ccc(C(=O)/C=C/c2ccc(Oc3nc(Nc4ccc(F)cc4)nc(N(C)C)n3)c(OC)c2)cc1 | 42.5% |
| O=C(N/N=C/c1ccc(-c2ccc(O)cc2)o1)c1[nH]c2ccc(Br)cc2c1-c1ccccc1 | 27.4% |
| CC(=O)OC[C@@]1(C)C2CC[C@]3(C)C(CC=C4C5CC(C)(C)CC[C@]5(C(=O)Nc5ccc(Br)cc5)CC[C@]43C)[C@@]2(C)C[C@@H](OC(C)=O)[C@@H]1OC(C)=O (stereo partly drawn) | 20% |
| Cc1ccc(-n2c(-c3cc4ccccc4nc3Cl)noc2=O)cc1 | 95% |
| O=c1cc(-c2ccccc2)oc2cc(OCCCC[P+](c3ccccc3)(c3ccccc3)c3ccccc3)cc(O)c12 | -91% (active) |
| Cc1ccc(Cc2cnc(NC(=O)c3ccc(/C=C4\SC(=S)N(C)C4=O)cc3)s2)cc1 | 30.4% |
